In PubChem BioAssay (NCATS):
Results filed as inconclusive are left out. Active and inactive are the calls of the source. Calls follow the shape of the dose curve; as a rule, active = well fitted curve in the direction sought with a large enough effect; inconclusive = small, poorly fitted or top-dose-only effect, or another doubt; inactive = no such curve, though single readings can be large; an effect the other way counts as inactive or inconclusive.

What was measured:
MCC-13 = experiment: qHTS assay to identify novel small-molecules to repurpose for Merkel cell carcinoma treatment (AID 1296009); details: MCC and control cell lines, CellTiter-Glo viability, 72 h; series mostly up to 46 µM; also: nearly all actives have a fitted effect of over 60% in size
Outline: (§1)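 Cell viability measured by CellTiter-Glo following 72 hr compound treatment at 37 degree celsius, with NPC and MIPE libraries tested in 8- and 11-point concentration series.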

MCC-26 = experiment: as above; details: MCC and control cell lines, CellTiter-Glo viability, 72 h; series mostly up to 46 µM
Outline: as §1

MKL-1 = experiment: as above; details: MCC and control cell lines, CellTiter-Glo viability, 72 h; series mostly up to 46 µM
Outline: as §1

MKL-2 = experiment: as above; details: MCC and control cell lines, CellTiter-Glo viability, 72 h; series mostly up to 46 µM
Outline: as §1

UISO = experiment: as above; details: MCC and control cell lines, CellTiter-Glo viability, 72 h; series mostly up to 46 µM
Outline: as §1

WaGa = experiment: as above; details: MCC and control cell lines, CellTiter-Glo viability, 72 h; series mostly up to 46 µM
Outline: as §1

C33A = experiment: Primary qHTS to identify gynecologic anti-cancer compounds using libraries of approved drugs and bioactive compounds (AID 1345084); details: Gynecologic cancer cell panel viability, ATPlite luminescence, 48 h; series mostly up to 57.5 µM; also: nearly all actives have a fitted effect of over 55% in size
Outline: (§2)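 Luminescence from the ATPlite ATP-monitoring reagent indicates viable cell number; lower signal means cytotoxicity. Cells received compound 16 h after seeding and were exposed for 48 h across five concentrations.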

CASKI = experiment: as above; details: Gynecologic cancer cell panel viability, ATPlite luminescence, 48 h; series mostly up to 57.5 µM
Outline: as §2

Es-2 = experiment: as above; details: Gynecologic cancer cell panel viability, ATPlite luminescence, 48 h; series mostly up to 57.5 µM
Outline: as §2

HeLa = experiment: as above; details: Gynecologic cancer cell panel viability, ATPlite luminescence, 48 h; series mostly up to 57.5 µM
Outline: as §2

Hek293T = experiment: as above; details: Gynecologic cancer cell panel viability, ATPlite luminescence, 48 h, control line for the selectivity index; series mostly up to 57.5 µM
Outline: as §2

JEG-3 = experiment: as above; details: Gynecologic cancer cell panel viability, ATPlite luminescence, 48 h; series mostly up to 57.5 µM
Outline: as §2

OV90 = experiment: as above; details: Gynecologic cancer cell panel viability, ATPlite luminescence, 48 h; series mostly up to 57.5 µM
Outline: as §2

PA-1 = experiment: as above; details: Gynecologic cancer cell panel viability, ATPlite luminescence, 48 h; series mostly up to 57.5 µM
Outline: as §2

SKOV3 = experiment: as above; details: Gynecologic cancer cell panel viability, ATPlite luminescence, 48 h; series mostly up to 57.5 µM
Outline: as §2

Tov-21-G = experiment: as above; details: Gynecologic cancer cell panel viability, ATPlite luminescence, 48 h; series mostly up to 57.5 µM
Outline: as §2

Tov112D = experiment: as above; details: Gynecologic cancer cell panel viability, ATPlite luminescence, 48 h; series mostly up to 57.5 µM
Outline: as §2

[1] = Drug repurposing screens with cells derived from glioblastoma tumor samples (AID 1345199); details: GBM patient neurospheres viability, ATP luminescence, 48 h; also: nearly all actives have a fitted effect of over 40% in size
Outline: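 Primary testing used CD133+ neurospheres from four GBM patients, seven concentrations, 48 h exposure and ATP-based viability; confirmation added three slower-growing patient lines.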

CAOV3 = experiment: Primary qHTS to identify gynecologic anti-cancer compounds using libraries of approved drugs and bioactive compounds (AID 1345084); details: Gynecologic cancer cell panel viability, ATPlite luminescence, 48 h; series mostly up to 57.5 µM; also: nearly all actives have a fitted effect of over 55% in size
Outline: as §2

[2] = at 45.9 µM (top of the series), tumour line B
[3] = at 45.9 µM (top of the series), tumour line D
[4] = at 46 µM (top of the series), tumour line A
[5] = at 46.1 µM (top of the series), tumour line C
% is scaled to controls: 0 for no effect and ±100 for the full control effect.

O=S(=O)(O)NC1CCCCC1
inactive: Potency (MCC-13) | Potency (MCC-26) | Potency (MKL-1) | Potency (MKL-2) | Potency (UISO) | Potency (WaGa) | Potency (C33A) | Potency (CASKI) | Potency (Es-2) | Potency (HeLa) | Potency (Hek293T) | Potency (JEG-3) | Potency (OV90) | Potency (PA-1) | Potency (SKOV3) | Potency (Tov-21-G) | Potency (Tov112D) | activity, negative = cell killing [1, 2] -10.5% | activity, negative = cell killing [1, 3] -5.78% | activity, negative = cell killing [1, 4] -19.1%

COc1ccc(Cl)cc1C(=O)NCCc1ccc(S(=O)(=O)NC(=O)NC2CCCCC2)cc1
inactive: Potency (MCC-13) | Potency (MCC-26) | Potency (MKL-1) | Potency (MKL-2) | Potency (UISO) | Potency (WaGa) | Potency (C33A) | Potency (CAOV3) | Potency (CASKI) | Potency (Es-2) | Potency (HeLa) | Potency (Hek293T) | Potency (JEG-3) | Potency (OV90) | Potency (PA-1) | Potency (SKOV3) | Potency (Tov-21-G) | Potency (Tov112D) | activity, negative = cell killing [1, 2] 5.08% | activity, negative = cell killing [1, 3] -17.4% | activity, negative = cell killing [1, 4] -29% | activity, negative = cell killing [1, 5] -8.3%

Nc1ccc(S(=O)(=O)Nc2nccs2)cc1
inactive: Potency (MCC-13) | Potency (MCC-26) | Potency (MKL-1) | Potency (MKL-2) | Potency (UISO) | Potency (WaGa) | Potency (C33A) | Potency (CAOV3) | Potency (CASKI) | Potency (Es-2) | Potency (HeLa) | Potency (Hek293T) | Potency (JEG-3) | Potency (OV90) | Potency (PA-1) | Potency (Tov-21-G) | Potency (Tov112D) | activity, negative = cell killing [1, 2] -4.74% | activity, negative = cell killing [1, 3] -5.75% | activity, negative = cell killing [1, 4] -21.1% | activity, negative = cell killing [1, 5] -7.84%

Cc1cccc(C)c1NC(=O)CN(CC(=O)O)CC(=O)O
inactive: Potency (MCC-13) | Potency (MCC-26) | Potency (MKL-1) | Potency (MKL-2) | Potency (UISO) | Potency (WaGa) | Potency (C33A) | Potency (CASKI) | Potency (Es-2) | Potency (HeLa) | Potency (Hek293T) | Potency (JEG-3) | Potency (OV90) | Potency (PA-1) | Potency (SKOV3) | Potency (Tov-21-G) | Potency (Tov112D) | activity, negative = cell killing [1, 2] 1.75% | activity, negative = cell killing [1, 3] -3.71% | activity, negative = cell killing [1, 4] -11.4% | activity, negative = cell killing [1, 5] -3.39%

C[C@@H]1C[C@H]2[C@@H]3C[C@H](F)C4=CC(=O)C=C[C@]4(C)[C@@]3(F)[C@@H](O)C[C@]2(C)[C@@]1(O)C(=O)CO
inactive: Potency (MCC-13) | Potency (MCC-26) | Potency (MKL-1) | Potency (MKL-2) | Potency (UISO) | Potency (WaGa) | Potency (C33A) | Potency (CAOV3) | Potency (CASKI) | Potency (Es-2) | Potency (HeLa) | Potency (Hek293T) | Potency (JEG-3) | Potency (OV90) | Potency (PA-1) | Potency (SKOV3) | Potency (Tov-21-G) | Potency (Tov112D) | activity, negative = cell killing ([1]; at 20 µM (top of the series), tumour line C) 17.9% | activity, negative = cell killing ([1]; at 21.2 µM (top of the series), tumour line B) -15.7% | activity, negative = cell killing ([1]; at 21.2 µM (top of the series), tumour line D) -7.98% | activity, negative = cell killing ([1]; at 21.3 µM (top of the series), tumour line A) -20.6%
